According to the supplement of paper PMC7057948, “A genome-wide approach for identification and characterisation of metabolite-inducible systems” (Nature Communications, 2020):

Legend:
Assay in all cases: relative induction of RFP reporter vs primary effector (background-corrected); higher = stronger activation of the biosensor
Conditions in all cases: inducer concentration 5 mM; 6 h; Cupriavidus necator H16; minimal medium + 0.4% gluconate
[1] = tested on: AcoR/P_H16_RS19445 acetoin biosensor (pEH052)
Experimental: (§1)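 C. necator H16 strains, each carrying one of 21 transcription factor/inducible promoter–mRFP biosensor plasmids, were grown in minimal medium in 96-well plates (robotic platform). Each was exposed to 46 structurally or metabolically related compounds at 5 mM at 30 °C. OD-normalised RFP fluorescence was read 6 h later and expressed as relative induction (%) = 100 × (FL compound − FL uninduced)/(FL primary inducer − FL uninduced); mean of n=4.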

[2] = tested on: AraC/P_araBAD L-arabinose biosensor (pEH176)
Experimental: as §1

[3] = tested on: BenM/P_H16_RS09790 benzoate biosensor (pEH148)
Experimental: as §1

[4] = tested on: FdsR/P_H16_RS03165 formate biosensor (pEH134)
Experimental: as §1

[5] = tested on: GabR/P_H16_RS23655 GABA biosensor (pEH256)
Experimental: as §1

[6] = tested on: HpdR/P_H16_RS18295 3-hydroxypropanoate biosensor (pEH010)
Experimental: as §1

[7] = tested on: KynR/P_H16_RS14030 L-kynurenine biosensor (pEH136)
Experimental: as §1

[8] = tested on: NahR/P_H16_RS08125 salicylate biosensor (pEH042)
Experimental: as §1

[9] = tested on: OapR/P_H16_RS01330 beta-alanine biosensor (pEH147)
Experimental: as §1

[10] = tested on: PcaQ/P_H16_RS30145 3,4-dihydroxybenzoate biosensor (pEH161)
Experimental: as §1

[11] = tested on: PhgR/P_H16_RS05530 phenylglyoxylate biosensor (pEH155)
Experimental: as §1

[12] = tested on: PhhR/P_H16_RS18365 L-phenylalanine biosensor (pEH137)
Experimental: as §1

[13] = tested on: SauR/P_H16_RS13695 sulfonatoacetate biosensor (pEH157)
Experimental: as §1

[14] = tested on: TtdR/P_H16_RS10665 tartrate biosensor (pEH083)
Experimental: as §1

[15] = tested on: XdhR/P_H16_RS05055 xanthine biosensor (pEH154)
Experimental: as §1

[16] = tested on: heterologous inducible system pEH002 (rhamnose/acrylate/cumate/itaconate set)
Experimental: as §1

[17] = tested on: heterologous inducible system pEH020 (rhamnose/acrylate/cumate/itaconate set)
Experimental: as §1

[18] = tested on: heterologous inducible system pEH040 (rhamnose/acrylate/cumate/itaconate set)
Experimental: as §1

[19] = tested on: heterologous inducible system pEH086 (rhamnose/acrylate/cumate/itaconate set)
Experimental: as §1

[20] = tested on: BadR/P_H16_RS27200 cyclohexanecarboxylate biosensor (pEH159)
Experimental: as §1
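Also: RFP excited at 585 nm with emission read at 620 nm, culture medium blanks subtracted from fluorescence and absorbance prior to normalisation.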

| Structure (SMILES) | relative induction of RFP reporter [1] [%] | relative induction of RFP reporter [2] [%] | relative induction of RFP reporter [3] [%] | relative induction of RFP reporter [4] [%] | relative induction of RFP reporter [5] [%] | relative induction of RFP reporter [6] [%] | relative induction of RFP reporter [7] [%] | relative induction of RFP reporter [8] [%] | relative induction of RFP reporter [9] [%] | relative induction of RFP reporter [10] [%] | relative induction of RFP reporter [11] [%] | relative induction of RFP reporter [12] [%] | relative induction of RFP reporter [13] [%] | relative induction of RFP reporter [14] [%] | relative induction of RFP reporter [15] [%] | relative induction of RFP reporter [16] [%] | relative induction of RFP reporter [17] [%] | relative induction of RFP reporter [18] [%] | relative induction of RFP reporter [19] [%] | relative induction of RFP reporter [20] [%] |
| --- | --- | --- | --- | --- | --- | --- | --- | --- | --- | --- | --- | --- | --- | --- | --- | --- | --- | --- | --- | --- |
| Oc1ccccc1 [phenol] | -1.65 | -0.0137 | -0.0189 | -3.17 | -2.32 | -0.39 | -0.287 | 0.011 | -1.38 | -0.0887 | -0.147 | -0.522 | 0.0243 | 0.576 | -0.78 | -0.0073 | -2.66 | -1.14 | -0.575 | – |
| C[C@H](N)C(=O)O [L-alanine] | -2.72 | -0.0291 | -0.053 | -2.12 | -2.55 | -0.329 | -0.519 | 0.00167 | -0.209 | -0.263 | -0.259 | -0.741 | -0.0427 | -0.256 | -0.737 | -0.00357 | -1.6 | -1.7 | -0.23 | – |
| Oc1ccc(O)cc1 [hydroquinone] | 4.27 | 0.188 | 0.0575 | 11.3 | 8.11 | 1.65 | 1.53 | 0.108 | 0.00669 | 0.229 | 1.56 | 2.24 | 0.207 | 1.2 | 0.708 | 0.0465 | -0.0999 | 2.73 | 0.735 | 4.02 |
| CCCC(=O)O [butyric acid] | -2.08 | -0.0107 | -0.0464 | -1.59 | -2.45 | -0.186 | -0.35 | -0.000826 | -0.94 | 0.636 | -0.41 | -0.461 | 0.0337 | -0.384 | -0.758 | -0.00916 | -1.33 | -0.981 | -0.0776 | – |
| O=C(O)CC(CC(=O)O)C(=O)O [tricarballylate] | -0.69 | -0.0168 | -0.036 | -2.35 | -2.41 | -0.311 | -0.332 | -0.00531 | -1.38 | -0.249 | -0.562 | -0.293 | 0.0103 | 1.3 | -1.15 | 0.0188 | -1.48 | 0.497 | -0.0817 | -0.288 |
| N[C@@H](Cc1c[nH]c2ccccc12)C(=O)O [L-tryptophan] | -1.3 | 0.00791 | -0.0226 | 34.8 | -1.31 | -0.00554 | 65.7 | 0.00282 | -0.39 | -0.161 | -0.235 | 1.21 | 0.0508 | -0.293 | -0.684 | 0.00955 | -1.17 | -1.03 | -0.228 | -0.253 |
| O=S(=O)(O)CCO [isethionate] | -1.41 | -0.00384 | -0.0202 | -5.83 | -2.12 | -0.0757 | 0.0938 | 0.0152 | -0.424 | 6.61 | -0.518 | -0.0754 | 1.56 | 2.47 | -0.627 | 0.0178 | -1.34 | -1.22 | -0.0664 | – |
| NCCS(=O)(=O)O [taurine] | -0.255 | -0.0412 | -0.0223 | -0.473 | -1.59 | -0.142 | -0.215 | 0.0156 | 0.934 | 3.14 | -0.395 | -0.387 | 2.29 | 0.0679 | -0.494 | 0.00496 | -0.468 | -0.555 | 0.38 | – |
